Of roughly 7,900 targets only a part is listed; those with a hit were picked by preference. About 0.6% of all pairs of compound and target were hits.
Assays:
Assay in all cases: log2 fold change, soluble protein after heating vs DMSO (PISA); higher = thermal stabilisation; K562 cells, 10 uM, 30 min; active = over 0.2 and 3.5 SD of the protein, either way, in both replicates (recomputed)
IRAK-1-4 Inhibitor I = compound: C1COCCN1CCN2C3=CC=CC=C3N=C2NC(=O)C4=CC(=CC=C4)[N+](=O)[O-] [IRAK-1-4 Inhibitor I]
Summary of the method: (§1)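 Quantification of soluble protein used TMTpro 16plex LC-MS/MS, with channel sums equalised. Samples were the supernatant after 21,000xg for 90 min of pooled aliquots from K562 cells (2×10^6 cells/mL) treated with 10 μM compound for 30 min, heated for 3 min over 48°C-58°C, and extracted in PBS with 0.5% NP-40 at 4°C. Values, from duplicates, describe thermal stability against control samples on a log2 fold-change scale.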

ibrutinib = compound: C=CC(=O)N1CCC[C@@H](n2nc(-c3ccc(Oc4ccccc4)cc3)c3c(N)ncnc32)C1 [ibrutinib]
Summary of the method: as §1

[1] = compound: CC(=O)c1cnc2ccc(-c3cc(Cl)c(O)c(Cl)c3)nc2c1N[C@H]1CC[C@H](CN(C)C)CC1
Summary of the method: as §1

ralimetinib = compound: CC(C)(C)Cn1c(N)nc2ccc(-c3[nH]c(C(C)(C)C)nc3-c3ccc(F)cc3)nc21 [ralimetinib]
Summary of the method: as §1

[2] = compound: CC(C)(O)CC(=O)NCCn1ccc2ncnc(Nc3ccc(Oc4cccc(C(F)(F)F)c4)c(Cl)c3)c21
Summary of the method: as §1

[3] = compound: CC(C)C1=C2N=C(C=C(N2N=C1)NCC3=CC=CC=C3)NCCCCCCN
Summary of the method: as §1

[4] = compound: CC(C)C[C@@H](C=O)NC(=O)[C@H](CC(C)C)NC(=O)[C@H](CC(C)C)NC(=O)OCc1ccccc1
Summary of the method: as §1

pinometostat = compound: CC(C)N(C[C@H]1O[C@@H](n2cnc3c(N)ncnc32)[C@H](O)[C@@H]1O)[C@H]1C[C@@H](CCc2nc3cc(C(C)(C)C)ccc3[nH]2)C1 [pinometostat]
Summary of the method: as §1

[5] = compound: CC1=C(C(CC(=O)N1)C2=CC=C(C=C2)C(F)(F)F)C(=O)NC3=C(C=C4C(=C3)C=NN4)F
Summary of the method: as §1

[6] = compound: CC1=C(C2=C(C=C1)C(=O)C3=CC=CC=C3N2CCCN)C
Summary of the method: as §1

[7] = compound: CC1=C(C=C(C=C1)NC(=O)C2=CC(=CC=C2)C(C)(C)C#N)NC3=CC4=C(C=C3)N=CN(C4=O)C
Summary of the method: as §1

[8] = compound: CC1=C(C=C(C=C1)NC(=O)C2=CC(=CC=C2)N(C)C)NC(=O)C3=CC=C(C=C3)O
Summary of the method: as §1

[9] = compound: CC1=CC=C(C=C1)SC2=C3C=C(SC3=CN=C2)C(=O)N
Summary of the method: as §1

[10] = compound: CC1=NC(=CC=C1)C2=C(N=C(N2)C(C)(C)C)C3=CC4=NC=CN=C4C=C3
Summary of the method: as §1

Nexturastat A = compound: CCCCN(Cc1ccc(C(=O)NO)cc1)C(=O)Nc1ccccc1 [Nexturastat A]
Summary of the method: as §1

vemurafenib = compound: CCCS(=O)(=O)Nc1ccc(F)c(C(=O)c2c[nH]c3ncc(-c4ccc(Cl)cc4)cc23)c1F [vemurafenib]
Summary of the method: as §1

[11] = compound: CCCS(=O)(=O)Nc1ccc(F)c(C(=O)c2c[nH]c3ncc(Cl)cc23)c1F
Summary of the method: as §1

[12] = compound: CCCc1cc(C)[nH]c(=O)c1CNC(=O)c1cc(-c2ccnc(N3CCN(C)CC3)c2)cc2c1cnn2C(C)C
Summary of the method: as §1

givinostat = compound: CCN(CC)Cc1ccc2cc(COC(=O)Nc3ccc(C(=O)NO)cc3)ccc2c1 [givinostat]
Summary of the method: as §1

barasertib = compound: CCN(CCCOc1ccc2c(Nc3cc(CC(=O)Nc4cccc(F)c4)[nH]n3)ncnc2c1)CCOP(=O)(O)O [barasertib]
Summary of the method: as §1

Measured: log2 fold change

RAP1GDS1 isoform 5 (UniProt P52306)
Sequence of UniProt P52306 (P52306 whole entry, looked up): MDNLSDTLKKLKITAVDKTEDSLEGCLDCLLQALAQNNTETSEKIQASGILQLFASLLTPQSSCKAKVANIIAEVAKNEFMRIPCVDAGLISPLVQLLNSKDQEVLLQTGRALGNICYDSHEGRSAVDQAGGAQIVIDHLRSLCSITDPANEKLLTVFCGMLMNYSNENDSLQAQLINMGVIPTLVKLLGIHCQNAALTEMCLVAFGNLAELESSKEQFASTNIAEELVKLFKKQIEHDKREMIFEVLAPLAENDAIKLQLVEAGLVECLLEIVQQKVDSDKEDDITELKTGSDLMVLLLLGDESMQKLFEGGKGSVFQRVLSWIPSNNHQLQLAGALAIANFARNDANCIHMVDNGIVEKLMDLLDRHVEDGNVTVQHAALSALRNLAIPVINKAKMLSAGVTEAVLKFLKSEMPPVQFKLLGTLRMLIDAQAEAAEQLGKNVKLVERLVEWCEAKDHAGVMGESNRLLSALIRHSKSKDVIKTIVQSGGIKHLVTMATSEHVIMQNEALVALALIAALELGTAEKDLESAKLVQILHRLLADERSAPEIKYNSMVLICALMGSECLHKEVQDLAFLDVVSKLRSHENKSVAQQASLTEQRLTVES
inactive: IRAK-1-4 Inhibitor I -0.044 | ibrutinib -0.098 | [1] 0.04 | ralimetinib 0.005 | [2] -0.114 | [4] -0.005 | pinometostat 0.067 | [5] 0.011 | [6] 0.008 | [7] -0.04 | [8] -0.035 | [9] 0.073 | [10] 0.042 | Nexturastat A -0.023 | vemurafenib -0.014 | [11] 0.174 | [12] 0.016 | givinostat 0.047 | barasertib 0.019
active: [3] -0.277

RBM33 (UniProt Q96EV2)
Sequence of UniProt Q96EV2 (Q96EV2 whole entry, looked up): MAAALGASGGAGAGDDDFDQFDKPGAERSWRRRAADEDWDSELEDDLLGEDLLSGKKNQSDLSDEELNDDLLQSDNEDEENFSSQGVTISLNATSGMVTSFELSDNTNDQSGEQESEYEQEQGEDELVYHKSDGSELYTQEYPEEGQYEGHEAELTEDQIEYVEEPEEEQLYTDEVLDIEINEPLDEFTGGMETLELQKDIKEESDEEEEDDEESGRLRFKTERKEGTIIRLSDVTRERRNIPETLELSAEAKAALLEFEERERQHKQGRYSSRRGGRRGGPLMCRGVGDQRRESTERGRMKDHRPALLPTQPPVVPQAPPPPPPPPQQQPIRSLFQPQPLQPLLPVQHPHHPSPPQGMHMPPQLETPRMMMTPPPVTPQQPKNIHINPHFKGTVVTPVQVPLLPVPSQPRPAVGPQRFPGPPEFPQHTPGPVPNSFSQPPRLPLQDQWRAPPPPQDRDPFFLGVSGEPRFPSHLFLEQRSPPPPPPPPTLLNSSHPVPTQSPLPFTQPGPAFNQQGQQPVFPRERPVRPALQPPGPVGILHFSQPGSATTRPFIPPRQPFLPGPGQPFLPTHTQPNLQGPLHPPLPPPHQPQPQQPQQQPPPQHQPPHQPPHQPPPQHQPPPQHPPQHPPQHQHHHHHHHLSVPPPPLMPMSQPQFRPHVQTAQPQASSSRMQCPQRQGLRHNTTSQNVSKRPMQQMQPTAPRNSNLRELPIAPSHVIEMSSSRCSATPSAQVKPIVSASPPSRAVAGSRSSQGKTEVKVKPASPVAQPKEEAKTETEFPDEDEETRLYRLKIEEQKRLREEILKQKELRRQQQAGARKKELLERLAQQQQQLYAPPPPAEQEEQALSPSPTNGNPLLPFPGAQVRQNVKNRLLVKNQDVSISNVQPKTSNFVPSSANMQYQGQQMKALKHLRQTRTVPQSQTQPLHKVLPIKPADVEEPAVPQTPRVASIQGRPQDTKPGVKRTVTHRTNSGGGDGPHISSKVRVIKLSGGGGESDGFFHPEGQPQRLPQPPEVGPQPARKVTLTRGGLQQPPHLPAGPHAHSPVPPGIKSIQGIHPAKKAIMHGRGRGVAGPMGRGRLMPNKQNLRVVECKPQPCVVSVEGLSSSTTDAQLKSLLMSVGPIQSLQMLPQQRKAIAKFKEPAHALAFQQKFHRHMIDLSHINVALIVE
active: [6] -0.282
inactive: IRAK-1-4 Inhibitor I -0.058 | ibrutinib 0.024 | [1] -0.063 | ralimetinib 0.014 | [2] 0.046 | [3] -0.018 | [4] -0.01 | pinometostat -0.01 | [5] 0.001 | [7] -0.024 | [8] -0.001 | [9] -0.014 | [10] 0.014 | Nexturastat A 0.021 | vemurafenib -0.019 | [11] 0.022 | [12] 0.022 | givinostat 0.077 | barasertib 0.037

SENP6 (UniProt Q9GZR1)
Sequence of UniProt Q9GZR1 (Q9GZR1 whole entry, looked up): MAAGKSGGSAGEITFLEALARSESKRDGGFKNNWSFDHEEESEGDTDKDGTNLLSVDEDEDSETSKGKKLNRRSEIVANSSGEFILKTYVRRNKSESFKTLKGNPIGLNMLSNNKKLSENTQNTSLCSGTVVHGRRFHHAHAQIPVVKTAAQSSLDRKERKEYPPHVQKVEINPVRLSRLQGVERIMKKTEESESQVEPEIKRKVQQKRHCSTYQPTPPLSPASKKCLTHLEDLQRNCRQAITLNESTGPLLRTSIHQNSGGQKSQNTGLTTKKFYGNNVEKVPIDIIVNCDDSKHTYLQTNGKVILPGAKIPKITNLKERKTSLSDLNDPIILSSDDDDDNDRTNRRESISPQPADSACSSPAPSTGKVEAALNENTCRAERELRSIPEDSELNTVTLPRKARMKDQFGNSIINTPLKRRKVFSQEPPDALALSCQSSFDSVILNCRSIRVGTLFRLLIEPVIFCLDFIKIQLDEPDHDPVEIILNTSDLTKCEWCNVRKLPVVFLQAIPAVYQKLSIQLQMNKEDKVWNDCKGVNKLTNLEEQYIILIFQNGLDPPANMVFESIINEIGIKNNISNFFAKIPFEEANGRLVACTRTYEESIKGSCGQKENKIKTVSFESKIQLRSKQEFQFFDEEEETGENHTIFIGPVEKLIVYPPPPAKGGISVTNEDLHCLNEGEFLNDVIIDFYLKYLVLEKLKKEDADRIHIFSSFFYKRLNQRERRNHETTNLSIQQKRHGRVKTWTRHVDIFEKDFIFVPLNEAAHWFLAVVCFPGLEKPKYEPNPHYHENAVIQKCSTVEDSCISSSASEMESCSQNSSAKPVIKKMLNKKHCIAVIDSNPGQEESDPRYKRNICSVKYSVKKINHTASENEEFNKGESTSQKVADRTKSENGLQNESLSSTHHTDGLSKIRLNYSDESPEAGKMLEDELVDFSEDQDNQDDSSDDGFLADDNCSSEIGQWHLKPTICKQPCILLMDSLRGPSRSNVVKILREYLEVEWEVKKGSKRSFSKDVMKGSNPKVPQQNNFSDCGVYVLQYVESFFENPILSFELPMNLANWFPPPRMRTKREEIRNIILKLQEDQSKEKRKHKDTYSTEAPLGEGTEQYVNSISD
inactive: IRAK-1-4 Inhibitor I 0.005 | ibrutinib -0.018 | [1] -0.063 | ralimetinib -0.031 | [2] -0.058 | [3] 0.094 | [4] 0.043 | pinometostat 0.004 | [5] -0.028 | [6] 0.057 | [7] -0.048 | [8] -0.006 | [9] 0.037 | [10] -0.007 | Nexturastat A 0.247 | vemurafenib -0.028 | [11] -0.01 | [12] 0.077 | givinostat 0.057 | barasertib -0.026

RNF14 (UniProt Q9UBS8)
Sequence of UniProt Q9UBS8 (Q9UBS8 whole entry, looked up): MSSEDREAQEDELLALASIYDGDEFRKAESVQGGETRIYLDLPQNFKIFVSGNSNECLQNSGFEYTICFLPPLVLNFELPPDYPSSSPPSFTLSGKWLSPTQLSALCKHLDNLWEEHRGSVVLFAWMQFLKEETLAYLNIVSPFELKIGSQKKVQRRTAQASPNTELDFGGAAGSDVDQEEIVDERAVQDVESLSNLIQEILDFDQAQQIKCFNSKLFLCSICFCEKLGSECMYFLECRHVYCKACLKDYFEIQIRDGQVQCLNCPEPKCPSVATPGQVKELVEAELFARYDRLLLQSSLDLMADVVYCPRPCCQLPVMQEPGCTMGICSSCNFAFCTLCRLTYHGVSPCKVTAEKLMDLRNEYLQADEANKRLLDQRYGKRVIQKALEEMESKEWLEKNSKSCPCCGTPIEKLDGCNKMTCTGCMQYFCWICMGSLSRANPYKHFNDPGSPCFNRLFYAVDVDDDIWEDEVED
inactive: IRAK-1-4 Inhibitor I 0.019 | ibrutinib 0.006 | [1] 0.011 | ralimetinib -0.008 | [2] -0.035 | [3] -0.039 | [4] 0.014 | pinometostat -0.075 | [5] 0.006 | [6] -0.05 | [7] 0.039 | [8] -0.034 | [9] 0.004 | [10] 0.05 | Nexturastat A -0.04 | vemurafenib 0.026 | [11] 0.04 | [12] 0.029 | givinostat -0.07 | barasertib 0.036

RPS20 isoform 2 (UniProt P60866)
active: [6] -0.368
inactive: IRAK-1-4 Inhibitor I -0.103 | ibrutinib 0.012 | [1] 0.02 | ralimetinib 0.041 | [2] 0.046 | [3] -0.03 | [4] 0.012 | pinometostat 0.123 | [5] 0.195 | [7] 0.056 | [8] 0.021 | [9] -0.049 | [10] -0.077 | Nexturastat A 0.112 | vemurafenib -0.117 | [11] -0.068 | [12] 0.008 | givinostat -0.032 | barasertib -0.063

RNF220 (UniProt Q5VTB9)
Sequence of UniProt Q5VTB9 (Q5VTB9 whole entry, looked up): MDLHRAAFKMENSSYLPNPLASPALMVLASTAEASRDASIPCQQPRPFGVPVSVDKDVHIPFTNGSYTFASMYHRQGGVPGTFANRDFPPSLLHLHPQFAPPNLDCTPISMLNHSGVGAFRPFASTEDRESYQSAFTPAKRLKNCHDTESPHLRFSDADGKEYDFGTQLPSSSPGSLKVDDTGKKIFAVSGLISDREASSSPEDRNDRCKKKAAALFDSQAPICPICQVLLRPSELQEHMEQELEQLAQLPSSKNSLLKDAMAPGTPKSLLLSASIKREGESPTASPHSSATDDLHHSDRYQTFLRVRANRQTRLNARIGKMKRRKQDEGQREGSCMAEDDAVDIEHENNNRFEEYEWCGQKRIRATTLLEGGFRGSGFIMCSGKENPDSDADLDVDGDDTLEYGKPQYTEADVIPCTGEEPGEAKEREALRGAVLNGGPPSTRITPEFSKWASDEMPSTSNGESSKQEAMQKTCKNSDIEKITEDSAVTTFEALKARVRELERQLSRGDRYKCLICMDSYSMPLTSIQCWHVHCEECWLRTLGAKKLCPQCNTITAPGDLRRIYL
inactive: IRAK-1-4 Inhibitor I 0.017 | ibrutinib -0.032 | [1] -0.02 | ralimetinib -0.045 | [2] 0.021 | [3] -0.011 | [4] -0.046 | pinometostat -0.076 | [5] -0.023 | [6] 0.004 | [7] -0.01 | [8] -0.086 | [9] 0.008 | [10] 0.047 | Nexturastat A 0.008 | vemurafenib -0.001 | [11] -0.001 | [12] -0.023 | givinostat 0.038 | barasertib 0.016

RDH10 (UniProt Q8IZV5)
Sequence of UniProt Q8IZV5 (Q8IZV5 whole entry, looked up): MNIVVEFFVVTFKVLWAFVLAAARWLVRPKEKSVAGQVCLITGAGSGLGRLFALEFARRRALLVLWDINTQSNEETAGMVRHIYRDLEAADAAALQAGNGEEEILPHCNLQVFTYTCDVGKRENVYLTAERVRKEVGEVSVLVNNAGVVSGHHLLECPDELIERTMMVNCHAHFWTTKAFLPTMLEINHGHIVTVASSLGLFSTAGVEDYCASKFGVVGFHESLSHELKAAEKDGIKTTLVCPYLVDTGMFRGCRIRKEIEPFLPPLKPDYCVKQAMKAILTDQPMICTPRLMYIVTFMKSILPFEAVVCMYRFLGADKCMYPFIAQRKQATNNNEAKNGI
inactive: IRAK-1-4 Inhibitor I 0.076 | ibrutinib 0.159 | [1] -0.07 | ralimetinib 0.008 | [2] 0.075 | [3] 0.069 | [4] -0.043 | pinometostat -0.018 | [5] 0.007 | [6] 0.007 | [7] 0.004 | [8] -0.034 | [9] 0.047 | [10] -0.055 | Nexturastat A -0.107 | vemurafenib -0.016 | [11] -0.058 | [12] -0.043 | givinostat -0.091 | barasertib 0.011

RPS3A (UniProt P61247)
active: [6] -0.565
inactive: IRAK-1-4 Inhibitor I -0.133 | ibrutinib 0.028 | [1] 0.072 | ralimetinib 0.053 | [2] 0.069 | [3] -0.071 | [4] 0.059 | pinometostat 0.108 | [5] 0.03 | [7] 0.011 | [8] 0.009 | [9] -0.081 | [10] -0.036 | Nexturastat A 0.069 | vemurafenib -0.104 | [11] -0.095 | [12] 0.071 | givinostat -0.033 | barasertib -0.109

From the supplement of paper PMC10849652
